Assay outcomes (PubChem BioAssay)
The list is not random: actives were taken first. Their share in the collection is about 0.81%.
PTAP TSG101 blk: blocks PTAP/TSG101 interaction to inhibit HIV-1 budding; Q99816; Fluorescence polarization, FITC-PTAP peptide / Tsg101 binding; Potency, µM (series often up to 115 µM), for inactives: top-dose activity change, negative = inhibition, usual class: inhibitors; 340,000 tested, under 10 active; AID 493005; active = well fitted inhibition curve with a large enough effect in the main read-out, with a control signal flat, not every such curve was filed as active; inconclusive = small, poorly fitted or top-dose-only effect, or effect the other way, or a change in a side signal; inactive = no such curve, though single readings can be large or run the other way; note: potency is the fitted concentration of half-maximal effect; % of control where 0% means no effect
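FP read-out: FITC-PTAP peptide, 50 nM final, binding Tsg101 binding domain, 10 uM final; 20 min, r.t.; 10 mM HEPES pH 7.5, 0.15 M NaCl, 0.01% Tween 20, 3 mM EDTA, 0.1 mM TCEP.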
TRHR agonist-1: TRH receptor (human) agonism. activation, % at 2 µM. TRHR cells, calcium flux fluo-8, FDSS agonist mode. P34981. 360,000 compounds, 0.18% hits; in the data active = activation above about 30%; note: 0% is about no effect
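Fluo-8-loaded TRHR cells; 10 s baseline, compound added, kinetic Ca2+ fluorescence read 1/s, agonist mode.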
TRPML1 agonist: activates the human TRPML1 channel; TRPML1-expressing cells, Ca2+ dye fluorescence, FDSS; activation, % (no concentration beside the values); 410,000 compounds, 0.12% hits; AID 624414; in the data active = activation above about 50%; inconclusive = mostly about 30% to 49%; note: 0% is about no effect
Target sequence (Q9GZU1 whole entry, looked up): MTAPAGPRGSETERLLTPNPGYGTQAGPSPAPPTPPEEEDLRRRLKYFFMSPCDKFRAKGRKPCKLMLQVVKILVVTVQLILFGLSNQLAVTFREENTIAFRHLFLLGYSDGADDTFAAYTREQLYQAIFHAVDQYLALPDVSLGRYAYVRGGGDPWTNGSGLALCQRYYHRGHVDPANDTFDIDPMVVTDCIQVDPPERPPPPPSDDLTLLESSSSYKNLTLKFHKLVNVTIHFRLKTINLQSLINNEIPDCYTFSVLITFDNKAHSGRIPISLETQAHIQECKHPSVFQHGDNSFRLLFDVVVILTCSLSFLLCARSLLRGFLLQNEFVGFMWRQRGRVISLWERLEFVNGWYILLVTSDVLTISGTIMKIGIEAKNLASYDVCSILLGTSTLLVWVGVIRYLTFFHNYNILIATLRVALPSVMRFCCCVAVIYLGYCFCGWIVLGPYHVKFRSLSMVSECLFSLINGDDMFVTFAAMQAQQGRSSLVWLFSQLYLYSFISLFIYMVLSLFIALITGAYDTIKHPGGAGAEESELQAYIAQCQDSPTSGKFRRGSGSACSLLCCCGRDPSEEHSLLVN
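Calcium fluorescence on an FDSS kinetic reader gave the read-out. Tet-induced TRPML1-DL cells were plated overnight, dye-loaded (Ca8 with quencher, 45-90 min, room temperature, dark), then read 110 s after compound addition, and again 110 s after 4uM final 54-4 (EC80).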
TRPML1 inh: blocks the human TRPML1 channel | TRPML1-inducible cells, Ca2+ dye fluorescence, FDSS; stronger effect = lower value; inhibition of EC80 agonist-evoked calcium signal | activity change, negative = inhibition, % (no concentration beside the values) | 390,000 compounds, 0.02% hits | Q9GZU1; in the data active = activity change below about -50%; inconclusive = between about -30% and that limit;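 note: stimulus is agonist 54-4 at its EC80 concentration; % is set by controls: 0 for no effect and ±100 for the full control effect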
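Calcium fluorescence in TRPML1-DL cells induced overnight with Tet: a 110 s read after compound pin addition, then a 110 s antagonist read after challenge with 54-4 at 4 uM final (EC80).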
TRHR enhancer-1: TRH receptor (human) allosteric enhancement | TRHR cells, fluo-8 calcium fluorescence, EC20 TRH enhancement | enhancement, % at 2 µM | 360,000 compounds, 0.66% hits | P34981 | AID 493056; in the data active = enhancement above about 30%; note: 0% is about no effect
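Enhancer read-out: after compound pinning and an initial kinetic agonist-mode read, an EC20 of TRH (10 nM final) was injected and fluo-8 calcium signal (Ex 480/Em 530) followed at 1 s/cycle for 100 cycles in TRHR-expressing cells.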
TRHR enhancer-2: confirmation of human TRH receptor allosteric enhancers; shares compounds with TRHR enhancer-1; TRH receptor cell assay, enhancer confirmation qHTS; activity change, negative = inhibition, % at 46.1 µM; 970 tested, under 10 active; AID 493076;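 note: compound effect scored on response to added TRH at EC20 of 10 nM; 0% is about no effect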
TRHR agonist-2: human TRH receptor agonism confirmation; shares compounds with TRHR enhancer-1; TRHR-expressing cells, agonist activation read-out; Potency, µM (titrated, usually from 46.1 µM), for the others: at the highest dose activation, hits mostly activators; 970 compounds, 8% hits; note: potency is the fitted concentration of half-maximal effect; 0% is about no effect; nearly all actives have a fitted effect of over 75% in size
Numbers without * were called inactive; ? = inconclusive; nt = not tested or not shown; ! = not confirmed by another sample. Unless noted, calls come from the whole dose curve; as a rule, active = well fitted curve in the direction sought with a large enough effect; inconclusive = small, poorly fitted or top-dose-only effect, or another doubt; inactive = no such curve, though single readings can be large; an effect the other way counts as inactive or inconclusive.

SMILES | PTAP TSG101 blk | TRHR agonist-1 | TRPML1 agonist | TRPML1 inh | TRHR enhancer-1 | TRHR enhancer-2 | TRHR agonist-2
COc1ccc(Nc2nc(N)c([N+](=O)[O-])c(N3CCN(C)CC3)n2)cc1 | -6% | 0 | 0 | 1 | 46* | 1 | 1%
CCn1cnc2c(Nc3ccc(CC(=O)N=C(N)N)cc3)nc(C#N)nc21 | nt | -1 | nt | nt | 1 | nt | nt
CS(=O)(=O)c1cccc(-c2csc(N3CCC(C(N)=O)CC3)n2)c1 | nt | 0 | nt | nt | 48*! | 4 | 7%
O=C(COC(=O)c1c2c(nc3ccccc13)/C(=C/c1cccc([N+](=O)[O-])c1)CCC2)NC1CCS(=O)(=O)C1 (configuration not stated) | -6% | 1 | 0 | -20 | 42* | 0 | 1%
Cc1cccc(NS(=O)(=O)c2ccc(C)c(C(=O)NCC(c3cccs3)N(C)C)c2)c1 (configuration not stated) | -3% | 1 | 0 | 8 | 42* | 2 | 3%
COc1cc(/C=C(\C#N)c2[nH]nc(N)c2C#N)cc(OC)c1O | -7% | 62* | 5 | -5 | 20 | 9 | ?
Cn1cc(-c2ccccc2C(N)=O)c(=O)c2cc(Cl)ccc21 | 0% | 0 | -1 | 7 | -5 | nt | nt
COc1ccc(/C=C(\C)C(=O)NO)cc1 | nt | nt | 0 | nt | nt | nt | nt
COc1ccc(C2Nc3ccccc3C(=O)N2Cc2ccco2)cc1COc1c(C)cccc1C (configuration not stated) | nt | nt | -1 | nt | nt | nt | nt
CC(=O)c1c(C)[nH]c(C(=O)Nc2cc(F)ccc2C)c1C | 1% | -1 | -1 | 26 | 0 | nt | nt
CSc1nsc2nc(=O)c(/C=C3\C(C)=Nc4ccccc43)c(N)n12 | -4% | 1 | -1 | -5 | -2 | nt | nt
CC(=O)C[C@H]1c2cc(F)cc(F)c2S(=O)(=O)N1C1CCN(Cc2ccccc2)CC1 | nt | nt | 0 | nt | nt | nt | nt
O=C(CCN1C(=O)C2CCCCC2C1=O)N1CCN(S(=O)(=O)c2ccccc2)CC1 (configuration not stated) | 0% | 0 | 1 | -20 | 41* | 4 | -1%
CCOc1cc(/C=C(/C#N)C(=O)Nc2ccc(O)cc2)cc(Br)c1O | 39% | 40* | 9 | 6 | -4 | 9 | 21µM*
O=C(O)C1(Nc2ccccc2Cl)CCCC1 | 0% | nt | 0 | 2 | nt | nt | nt
Cc1ccc(C(=O)CSc2nnc(C(C)C)n2C)cc1C | -3% | -1 | 0 | 3 | 42* | -6 | -1%
COc1ccccc1C/C(N)=N/OC(=O)c1cccs1 | -1% | 0 | -1 | -3 | 47* | -2 | -1%
CCN(CC)CCN(C(=O)c1cccc(N2C(=O)CCC2=O)c1)c1nc2cc3c(cc2s1)OCO3 | -1% | 0 | -1 | 23 | 4 | nt | nt
CCOc1ccc(CN(C(=O)/C=C/c2ccco2)C2CCS(=O)(=O)C2)cc1 (configuration not stated) | -5% | 41* | 1 | -14 | -8 | 1 | 1%
O=P1(c2ccccc2)C=Cn2c1cc1c2CCCC1 (configuration not stated) | -8% | 0 | 1 | 3 | 60* | 12 | -1%
COCCNc1ccnc2c(Cl)cccc12 | 1% | 0 | 0 | -4 | -3 | nt | nt
C=CCC1NS(=O)(=O)OC2CCCCC12 (configuration not stated) | -3% | 0 | -1 | 32 | 1 | nt | nt
CCOc1cccc(NC(=O)C2CC(=O)NC(=Nc3ccccc3)S2)c1 (configuration not stated) | -2% | 0 | 0 | 25 | 84* | 0 | 2%
COc1ccc(N=C2O/C(=C/c3sc(=S)n(CC4CCCO4)c3O)N=C2C#N)cc1 (configuration not stated) | 1% | 2 | 0 | 2 | 43* | -3 | 4%
CC1=C/C(=C\c2ccc(N(C)C)cc2)c2ccccc21 | nt | nt | 0 | nt | nt | nt | nt
SMILES | PTAP TSG101 blk | TRHR agonist-1 | TRPML1 agonist | TRPML1 inh | TRHR enhancer-1 | TRHR enhancer-2 | TRHR agonist-2
COc1ccc(-c2csc(Nc3ccccc3)[n+]2Cc2ccccc2)cc1 | -7% | 0 | -1 | 14 | 23 | nt | nt
C[n+]1cccc(Br)c1 | nt | nt | -1 | nt | nt | nt | nt
O=C(C1CC(=O)N(c2ccc3c(c2)OCCO3)C1)N1CCN(Cc2ccccc2F)CC1 (configuration not stated) | -2% | 0 | -1 | -3 | 48* | 3 | -1%
O=C(NCCc1ccccc1)c1ccc(Br)o1 | -1% | -1 | -1 | -1 | -4 | nt | nt
Nc1[nH]nc2nc3ccccc3cc12 | 0% | 0 | 1 | 10 | 69* | 7 | 1%
CCN(Cc1cccc(S(=O)(=O)O)c1)c1ccc(C(=C2C=CC(=[N+](CC)Cc3cccc(S(=O)(=O)O)c3)C=C2)c2ccccc2S(=O)(=O)[O-])cc1 | nt | nt | -1 | nt | nt | nt | nt
COc1ccc(-c2cc(C(F)F)nc(-n3nc(C)cc3C)n2)cc1 | -1% | -1 | -1 | 3 | 53* | -9 | 2%
S=C(NCc1ccco1)Nc1ccc(N2CCOCC2)cc1 | -5% | 1 | 0 | -13 | 53* | -3 | 0%
Cc1ccc(NC(=O)CSc2nc3nc(C)c(Br)cc3[nH]2)cc1F | 0% | 0 | 2 | -4 | 81* | -8 | 0%
CCN1/C(=C\c2ccc3cc(C)ccc3[n+]2CC)Sc2cc(C)c(C)cc21 | 13% | 10 | 9 | 18 | 2 | nt | nt
CN(C)/C=C/c1onc(-c2c(Cl)cccc2Cl)c1C#N | 1% | 0 | 1 | 10 | 44* | 4 | ?
O=C(CN1C(=O)c2cccc3cccc1c23)NCc1ccc2c(c1)OCO2 | -7% | -1 | 1 | 18 | -4 | nt | nt
CC(C)(C)OC(=O)N1CCC(c2c(C(=O)N3CCC(c4ccccc4)C3)cnn2-c2ccc(Cl)cc2)CC1 (configuration not stated) | nt | 1 | 28 | 12 | 15 | nt | nt
CCCCC1=NN(C(=O)c2ccncc2)C(O)(C(F)(F)F)C1 (configuration not stated) | -1% | 1 | 0 | 19 | 1 | nt | nt
Cc1ccc(NC(=O)CS(=O)CC(=O)N2CCN(C3CCCC3)CC2)cc1 (configuration not stated) | -8% | 0 | 0 | -20 | -16 | nt | nt
